Several values for one entry are separate records, joined by “and”; a condition that tells them apart may be missing. Equal values may be shown once. Records with an inconclusive call do not appear. Where a call stands in place of a potency, no number is given. More than one record can exist for a structure, and the calls need not agree. Activity calls are given as the source filed them. Unless noted, calls come from the whole dose curve; as a rule, active = well fitted curve in the direction sought with a large enough effect in the repeat runs; inconclusive = weak or mixed curves; inactive = no such curve, though single readings can be large; an effect the other way counts as inactive or inconclusive.
Tests used:
[1] = qHTS assay to identify small molecule antagonists of the thyroid receptor (TR) signaling pathway - cell viability counter screen (AID 743064); note: nearly all actives have a fitted effect of over 50% in size; note: potency is the fitted concentration of half-maximal effect
In short: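 In-well cytotoxicity read by CellTiter-Fluor (30 min, 37 C) following 23.5 h exposure of GH3 cells bearing a TRE-luciferase sensor. Compounds were added alongside 1 nM (final) T3 to drive TR transactivation.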

[2] = tested on: thyroid hormone receptor (rat, GH3 cells); test: qHTS assay to identify small molecule agonists of the thyroid receptor (TR) signaling pathway (AID 743066; calls by dose curve)
[3] = target: Estrogen receptor (Homo sapiens) (UniProt P03372); test: qHTS assay to identify small molecule antagonists of the estrogen receptor alpha (ER-alpha) signaling pathway (AID 743069; active = well fitted curve in the direction sought with a large enough effect in the signal ratio in the repeat runs, not every such curve was filed as active; the % refers to the signal ratio)
In short: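 Fluorescence intensity from a beta-lactamase FRET substrate served as the read-out. Cells: HEK293 with stably integrated ER-alpha-UAS-bla reporter. Agonist 17beta-estradiol was co-added with compounds; incubation 18 hr at 37C, substrate 2 hr at room temperature.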

[4] = qHTS assay to identify small molecule antagonists of the estrogen receptor alpha (ER-alpha) signaling pathway - cell viability counter screen (AID 743074; calls by dose curve; note: nearly all actives have a fitted effect of over 45% in size)
[5] = target: Estrogen receptor (Homo sapiens) (UniProt P03372); test: qHTS assay to identify small molecule agonists of the estrogen receptor alpha (ER-alpha) signaling pathway (AID 743075; calls by dose curve)
[6] = target: Estrogen receptor (Homo sapiens) (UniProt P03372); test: qHTS assay to identify small molecule agonists of the estrogen receptor alpha (ER-alpha) signaling pathway using the BG1 cell line (AID 743079); note: nearly all actives have a fitted effect of over 20% in size
[7] = qHTS assay to identify small molecule antagonists of the estrogen receptor alpha (ER-alpha) signaling pathway using the BG1 cell line (AID 743080; calls by dose curve;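 note: BG1 cells stimulated with 17beta-estradiol alongside compound; series mostly up to about 70 µM; nearly all actives have a fitted effect of over 25% in size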)
In short: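 BG1-Luc-4E2 cells (endogenous full-length ER-alpha, stable 4×ERE-luciferase) were starved 5 days in phenol-red-free medium with 10% charcoal-stripped FBS, plated 24 h, then given compound plus 17beta-estradiol for 21.5 h at 37 C; ONE-Glo luminescence read after 30 min.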

[8] = qHTS assay to identify small molecule antagonists of the estrogen receptor alpha (ER-alpha) signaling pathway using the BG1 cell line - cell viability counter screen (AID 743081);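 note: compound given together with 17beta-estradiol as the ER stimulus; series mostly up to about 70 µM; nearly all actives have a fitted effect of over 45% in size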
Aromatase (Homo sapiens) = Aromatase (Homo sapiens) (UniProt P11511); test: qHTS assay to identify aromatase inhibitors (AID 743083); note: series mostly up to about 70 µM; nearly all actives have a fitted effect of over 55% in size
[9] = qHTS assay to identify aromatase inhibitors - cell viability counter screen (AID 743084);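 note: cells stimulated with testosterone during compound exposure; nearly all actives have a fitted effect of over 55% in size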; note: potency is the fitted concentration of half-maximal effect
[10] = target: Aryl hydrocarbon receptor (Homo sapiens) (UniProt P35869); test: qHTS assay to identify small molecule that activate the aryl hydrocarbon receptor (AhR) signaling pathway (AID 743085); note: nearly all actives have a fitted effect of over 15% in size; note: potency is the fitted concentration of half-maximal effect;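 for activation: HG2L7.5c1 human HepG2 liver cells with stably integrated DRE-driven firefly reporter; series mostly up to about 70 µM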
In short: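 Luminescence (ONE-Glo) from a dioxin-responsive-element luciferase reporter in HG2L7.5c1 HepG2 cells after 24 hr compound exposure at 37C; viability measured by CellTiter-Fluor fluorescence beforehand.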

[11] = qHTS assay to identify small molecule that activate the aryl hydrocarbon receptor (AhR) signaling pathway - cell viability counter screen (AID 743086);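 note: HepG2 liver cells carrying the AhR DRE luciferase reporter; series mostly up to about 70 µM; nearly all actives have a fitted effect of over 45% in size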
In short: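 Cytotoxicity counter screen: CellTiter-Fluor signal (30 min, 37 C) in 4000 HepG2 cells/well carrying the DRE-luciferase reporter, following 24 h compound exposure at 37 C.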

[12] = qHTS assay for small molecule agonists of the antioxidant response element (ARE) signaling pathway (AID 743202; active = well fitted activation curve with a large enough effect in the signal ratio in the repeat runs, not every such curve was filed as active; the % refers to the signal ratio; note: potency is the fitted concentration of half-maximal effect)
In short: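 Beta-lactamase reporter activity, read as fluorescence intensity, reflects ARE/Nrf2 pathway induction in HepG2 cells after 16 h compound exposure at 37 C; substrate loading was 2 h at room temperature.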

[13] = qHTS assay for small molecule agonists of the antioxidant response element (ARE) signaling pathway - cell viability counter screen (AID 743203; calls by dose curve; note: nearly all actives have a fitted effect of over 55% in size)
In short: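 Cytotoxicity was tested in parallel with the ARE reporter screen. ARE-bla HepG2 cells were exposed to compounds for 16 hrs, and viability was taken from CellTiter-Glo luminescence.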

[14] = qHTS assay for small molecule activators of the heat shock response signaling pathway (AID 743210; active = well fitted activation curve with a large enough effect in the signal ratio in the repeat runs, with a control signal flat, not every such curve was filed as active; the % refers to the signal ratio;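 note: HeLa cells with beta-lactamase reporter driven by heat shock elements; series mostly up to about 63 µM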)
In short: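 Fluorescence from a cleaved B/G FRET substrate (2.5 h, room temp) reports HSE-driven beta-lactamase in HeLa cells treated 5 h at 37 C with DMSO-dissolved compounds.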

[15] = target: Peroxisome proliferator-activated receptor gamma (Homo sapiens) (UniProt P37231); test: qHTS assay to identify small molecule agonists of the peroxisome proliferator-activated receptor gamma (PPARg) signaling pathway (AID 743094; active = well fitted activation curve with a large enough effect in the signal ratio in the repeat runs, not every such curve was filed as active; the % refers to the signal ratio)
In short: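 Cells from the PPARg UAS-bla HEK293H line are plated and incubated 5 h at 37C. Compounds in DMSO are pinned in and left 17 h at 37C. LiveBLAzer B/G substrate is then added for 1 h at room temperature before fluorescence is measured.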

[16] = target: Peroxisome proliferator-activated receptor gamma (Homo sapiens) (UniProt P37231); test: qHTS assay to identify small molecule antagonists of the peroxisome proliferator-activated receptor gamma (PPARg) signaling pathway (AID 743191; calls by dose curve; note: nearly all actives have a fitted effect of over 30% in size; note: potency is the fitted concentration of half-maximal effect)
In short: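 Beta-lactamase reporter under UAS control in HEK293H PPARg-bla cells; compound treatment 17 h at 37C. Read-out: fluorescence intensity after 1 h room-temperature incubation with LiveBLAzer B/G FRET substrate.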

[17] = qHTS assay to identify small molecule antagonists of the peroxisome proliferator-activated receptor gamma (PPARg) signaling pathway - cell viability counter screen (AID 743194); note: nearly all actives have a fitted effect of over 55% in size
In short: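 Viability was measured as CellTiter-Glo luminescence in GeneBLAzer PPARg UAS-bla HEK293H cells. These cells had been exposed 17 h at 37 C to compounds together with rosiglitazone at 50 nM final, with the beta-lactamase readout taken in the same wells.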

[18] = qHTS assay for small molecule activators of the heat shock response signaling pathway - cell viability counter screen (AID 743209); note: nearly all actives have a fitted effect of over 50% in size
In short: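 Cytotoxicity counter screen run in parallel with the HSE beta-lactamase reporter, using the same wells. HeLa HSE-bla cells received compound for 5 h at 37 C; ATP-based CellTiter-Glo luminescence was measured after 30 min at room temperature.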

Sequence of Aryl hydrocarbon receptor (Homo sapiens) (P35869 whole entry, looked up): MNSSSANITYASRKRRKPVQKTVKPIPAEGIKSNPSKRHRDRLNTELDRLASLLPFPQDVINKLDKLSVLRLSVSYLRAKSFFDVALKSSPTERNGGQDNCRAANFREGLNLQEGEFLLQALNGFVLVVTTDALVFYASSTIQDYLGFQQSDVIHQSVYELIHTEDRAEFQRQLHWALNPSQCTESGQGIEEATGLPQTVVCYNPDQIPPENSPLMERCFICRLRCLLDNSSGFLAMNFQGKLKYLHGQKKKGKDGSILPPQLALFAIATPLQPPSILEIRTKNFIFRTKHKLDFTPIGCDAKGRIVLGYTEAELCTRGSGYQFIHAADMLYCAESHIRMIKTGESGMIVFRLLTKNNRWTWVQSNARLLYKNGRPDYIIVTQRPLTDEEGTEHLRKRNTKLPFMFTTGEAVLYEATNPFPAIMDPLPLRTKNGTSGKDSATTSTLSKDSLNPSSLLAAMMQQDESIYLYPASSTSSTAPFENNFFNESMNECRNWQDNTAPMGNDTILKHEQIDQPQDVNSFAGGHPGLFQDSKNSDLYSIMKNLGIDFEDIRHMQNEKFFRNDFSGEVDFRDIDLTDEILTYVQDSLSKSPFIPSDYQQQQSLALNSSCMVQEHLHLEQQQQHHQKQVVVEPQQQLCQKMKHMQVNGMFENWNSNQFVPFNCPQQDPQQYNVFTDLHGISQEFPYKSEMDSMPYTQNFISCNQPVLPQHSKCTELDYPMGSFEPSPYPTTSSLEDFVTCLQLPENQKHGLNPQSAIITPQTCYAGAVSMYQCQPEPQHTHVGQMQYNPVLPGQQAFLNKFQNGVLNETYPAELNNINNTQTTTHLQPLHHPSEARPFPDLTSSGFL
Sequence of Aromatase (Homo sapiens) (P11511 whole entry, looked up): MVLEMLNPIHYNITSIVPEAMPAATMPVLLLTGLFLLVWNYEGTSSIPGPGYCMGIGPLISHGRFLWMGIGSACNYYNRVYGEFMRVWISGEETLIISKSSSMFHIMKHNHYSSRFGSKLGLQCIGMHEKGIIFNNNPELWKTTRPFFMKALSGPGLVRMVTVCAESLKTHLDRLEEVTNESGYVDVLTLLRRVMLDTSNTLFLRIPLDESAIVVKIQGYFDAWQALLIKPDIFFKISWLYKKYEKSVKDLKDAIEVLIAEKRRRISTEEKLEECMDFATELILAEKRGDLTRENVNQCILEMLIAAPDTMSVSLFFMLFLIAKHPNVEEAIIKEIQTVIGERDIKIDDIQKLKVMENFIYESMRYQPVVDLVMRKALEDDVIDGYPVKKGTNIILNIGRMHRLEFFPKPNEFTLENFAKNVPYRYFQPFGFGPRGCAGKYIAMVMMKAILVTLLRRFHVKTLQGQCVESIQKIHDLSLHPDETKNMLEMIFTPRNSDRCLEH
Sequence of Estrogen receptor (Homo sapiens) (P03372 whole entry, looked up): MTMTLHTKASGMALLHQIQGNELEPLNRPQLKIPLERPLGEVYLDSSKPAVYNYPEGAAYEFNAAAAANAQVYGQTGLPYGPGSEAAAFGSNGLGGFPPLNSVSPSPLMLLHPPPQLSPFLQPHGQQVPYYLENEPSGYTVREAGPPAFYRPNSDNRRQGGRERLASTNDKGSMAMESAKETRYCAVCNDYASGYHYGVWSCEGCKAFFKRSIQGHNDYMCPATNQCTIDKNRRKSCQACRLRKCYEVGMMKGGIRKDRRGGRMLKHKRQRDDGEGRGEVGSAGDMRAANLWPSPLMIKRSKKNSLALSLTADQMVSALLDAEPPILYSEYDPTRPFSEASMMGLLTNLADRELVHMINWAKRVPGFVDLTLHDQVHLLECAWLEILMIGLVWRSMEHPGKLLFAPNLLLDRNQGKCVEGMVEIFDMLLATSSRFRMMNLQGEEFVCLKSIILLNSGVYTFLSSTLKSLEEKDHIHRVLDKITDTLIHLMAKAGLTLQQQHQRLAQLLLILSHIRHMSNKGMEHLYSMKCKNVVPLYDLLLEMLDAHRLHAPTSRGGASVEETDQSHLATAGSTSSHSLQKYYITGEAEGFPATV
Sequence of Peroxisome proliferator-activated receptor gamma (Homo sapiens) (P37231 whole entry, looked up): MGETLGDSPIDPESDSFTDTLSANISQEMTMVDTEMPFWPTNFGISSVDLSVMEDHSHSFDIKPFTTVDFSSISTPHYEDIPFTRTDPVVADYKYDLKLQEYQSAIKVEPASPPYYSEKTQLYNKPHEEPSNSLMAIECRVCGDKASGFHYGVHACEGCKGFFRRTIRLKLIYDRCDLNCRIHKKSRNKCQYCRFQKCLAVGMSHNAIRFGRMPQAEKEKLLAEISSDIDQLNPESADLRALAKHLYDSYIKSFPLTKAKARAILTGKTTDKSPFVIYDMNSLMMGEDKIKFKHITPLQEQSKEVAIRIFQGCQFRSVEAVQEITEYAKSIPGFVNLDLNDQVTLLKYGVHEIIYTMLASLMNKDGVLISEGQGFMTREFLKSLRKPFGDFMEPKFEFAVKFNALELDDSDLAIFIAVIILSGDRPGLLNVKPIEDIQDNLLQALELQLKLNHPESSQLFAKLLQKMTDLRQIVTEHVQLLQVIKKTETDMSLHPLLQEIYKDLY

| Structure (SMILES) | Potency [1] | Potency [2] | Potency [3] | outcome [4] | outcome [5] | Potency [6] | outcome [7] | outcome [8] | Potency (Aromatase (Homo sapiens)) | Potency [9] | Potency [10] | outcome [11] | Potency [12] | Potency [13] | Potency [14] | outcome [15] | Potency [16] | outcome [17] | Potency [18] |
| --- | --- | --- | --- | --- | --- | --- | --- | --- | --- | --- | --- | --- | --- | --- | --- | --- | --- | --- | --- |
| Cl/C=C/Cl | inactive | inactive | inactive | inactive | inactive | inactive | inactive | inactive | inactive | inactive | inactive | inactive | inactive | inactive | inactive | – | – | – | – |
| CNC(=O)Oc1cccc2ccccc12 | inactive | inactive | inactive | inactive | inactive | inactive | inactive | inactive | inactive | inactive | 5.31 µM (active) and 54 µM (active) and 27.3 µM (active) | inactive | – | inactive | inactive | – | – | – | – |
| CC(=O)/C=C/c1ccccc1 | inactive | – | – | inactive | – | – | – | inactive | inactive | inactive | inactive | inactive | inactive | inactive | inactive | inactive | inactive | – | – |
| Nc1ccc(N)cc1 | inactive and 30.8 µM (active) | inactive | – | inactive | – | – | – | inactive | inactive | inactive and 54.7 µM (active) and 43.3 µM (active) | – | inactive | 8.67 µM (active) and 10.6 µM (active) | inactive | – | inactive | inactive | inactive | inactive |
| Oc1ccc(Cl)cc1 | inactive | inactive | – | inactive | – | – | – | inactive | inactive | inactive | inactive | inactive | inactive | inactive | inactive | – | – | – | inactive |
| CC(C)(C)C(=O)CCl | inactive | – | inactive | inactive | inactive | inactive | inactive | inactive | inactive | inactive | – | inactive | inactive | inactive | inactive | inactive | inactive | inactive | inactive |
| Cc1cccc(C)c1N | – | inactive | inactive | inactive | inactive | inactive | inactive | inactive | inactive | inactive | inactive | inactive | inactive | inactive | inactive | inactive | inactive | inactive | – |
| Cl[C@H]1OCCO[C@@H]1Cl | inactive | inactive | – | inactive | – | – | – | inactive | inactive | inactive | inactive | inactive | inactive | inactive | inactive | inactive | inactive | inactive | – |
| O=S(=O)(O)OOS(=O)(=O)O | inactive | inactive | – | inactive | – | – | – | inactive | inactive | inactive | inactive | inactive | inactive | inactive | inactive | inactive | inactive | inactive | inactive |
| Cc1ccccc1N | inactive | inactive | – | inactive | – | – | – | inactive | inactive | inactive | inactive | inactive | inactive | inactive | inactive | – | – | inactive | – |
| CC[N+](=O)[O-] | inactive | inactive | – | inactive | – | – | – | inactive | inactive | inactive | inactive | inactive | inactive | inactive | inactive | inactive | – | inactive | – |
| CC12CC1(C)C(=O)N(c1cc(Cl)cc(Cl)c1)C2=O (stereo not drawn) | inactive | inactive | – | inactive | – | – | – | inactive | inactive | inactive | 27.2 µM (active) and inactive | inactive | – | inactive | inactive | inactive | – | – | – |
| CN(C)C(=O)C(c1ccccc1)c1ccccc1 | inactive | inactive | – | inactive | – | – | – | inactive | inactive | inactive | inactive | inactive | inactive | inactive | inactive | inactive | inactive | – | inactive |
| CCOC(=O)CC(SP(=O)(OC)OC)C(=O)OCC (stereo not drawn) | inactive | inactive | – | – | – | – | – | inactive | inactive | inactive | inactive | inactive | – | inactive | inactive | inactive | inactive | inactive | – |
| O=C(O)c1cc(Oc2ccc(C(F)(F)F)cc2Cl)ccc1[N+](=O)[O-] | inactive | inactive | – | inactive | – | – | – | inactive | inactive | inactive | inactive | inactive | inactive | inactive | inactive | inactive | inactive | – | inactive |
| CNC(=O)O/N=C/C(C)(C)S(C)=O (stereo not drawn) | inactive | inactive | inactive | inactive | inactive | inactive | inactive | inactive | inactive | inactive | – | inactive | inactive | inactive | inactive | inactive | inactive | inactive | inactive |
| Nc1cc(Cl)cc(Cl)c1 | inactive | inactive | – | inactive | – | – | – | inactive | inactive | inactive | inactive | inactive | inactive | inactive | inactive | inactive | – | – | – |
| Cc1cccc(N)c1 | inactive | inactive | inactive | inactive | inactive | inactive | inactive | inactive | – | inactive | – | inactive | inactive | inactive | inactive | inactive | inactive | – | – |
| COc1cc(-c2ccc(N)c(OC)c2)ccc1N | inactive and 52 µM (active) | inactive | – | inactive | – | – | – | inactive | inactive | inactive | – | inactive | – | inactive | inactive | inactive | inactive and 33.1 µM (active) | – | – |
| COC(=O)Nc1cccc(OC(=O)Nc2cccc(C)c2)c1 | inactive | inactive | – | inactive | – | – | – | inactive | inactive | inactive | 27.3 µM (active) and 2.73 µM (active) | inactive | 48.6 µM (active) and inactive | inactive | – | inactive | – | – | – |
| Cc1cc(Cl)ccc1OC(C)C(=O)O (stereo not drawn) | inactive | inactive | inactive | inactive | inactive | inactive | inactive | inactive | inactive | inactive | inactive | inactive | inactive | inactive | inactive | – | inactive | inactive | – |
| CCCCCCCCCCCCCCCCCC(=O)O | inactive | – | – | inactive | – | – | – | inactive | – | inactive | – | inactive | inactive | inactive | – | – | – | inactive | inactive |
| C=C(C)C(=O)OCC(CC)CCCC (stereo not drawn) | – | inactive | inactive | inactive | inactive | inactive | inactive | inactive | inactive | inactive | inactive | inactive | inactive | inactive | inactive | inactive | inactive | inactive | inactive |
| CNc1cnn(-c2cccc(C(F)(F)F)c2)c(=O)c1Cl | inactive | inactive | – | inactive | – | – | – | inactive | inactive | inactive | 27.3 µM (active) | inactive | – | inactive | inactive | inactive | inactive | inactive | inactive |
| NNc1ccccc1 | inactive | inactive | – | inactive | – | – | – | inactive | inactive | inactive | – | inactive | inactive | inactive | inactive | inactive | 13.8 µM (active) and inactive | inactive | – |
| COP(=S)(OC)SCN1C(=O)c2ccccc2C1=O | inactive | inactive | – | inactive | – | – | – | inactive | inactive | inactive | inactive | inactive | inactive | inactive | inactive | inactive | inactive | inactive | inactive |

— PubChem BioAssay (Tox21)
